Results published in PubChem BioAssay (NCI).
This is part of a sample that, as a whole, favours compounds with a hit. Of some 79,000 tested, about 15% had one in any assay. Calls of active or inactive are those of the source. Rule as the data show it: active = growth inhibition above about 70%; inactive = the rest.

Experiments:
[1] = NCI Yeast Anticancer Drug Screen. Data for the rad50 strain (AID 155);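 also: 0% = growth of vehicle-only cultures of the same strain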; conditions: S. cerevisiae rad50 strain growth inhibition; at 50.0 µM; active compounds read high
Method in brief: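 Vehicle-treated cultures provide the reference for the growth inhibition reported for compound-exposed, repair-deficient yeast.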

[2] = NCI Yeast Anticancer Drug Screen. Data for the mec2-1 strain (AID 157); conditions: S. cerevisiae mec2-1 strain, at 50.0 µM, active compounds read high
Method in brief: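 Strain: mec2-1 (DNA repair/cell cycle alteration). Compound exposure, then growth measured; inhibition expressed relative to vehicle.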

[3] = NCI Yeast Anticancer Drug Screen. Data for the sgs1 mgt1 strain (AID 161);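 also: 0% = growth of cultures given vehicle only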; conditions: S. cerevisiae sgs1 mgt1 strain, at 50.0 µM, active compounds read high
Method in brief: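 Mutant yeast exposed to compound; growth scored against vehicle-only wells.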

[4] = NCI Yeast Anticancer Drug Screen. Data for the cln2 rad14 strain (AID 165);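 also: 0% = growth equal to vehicle treated cultures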; conditions: S. cerevisiae cln2 rad14 strain, at 50.0 µM, active compounds read high
Method in brief: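 Compounds are applied to the cln2 rad14 yeast strain, and growth is then compared with that of vehicle-treated cultures to give inhibition.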

[5] = NCI Yeast Anticancer Drug Screen. Data for the bub3 strain (AID 167); conditions: S. cerevisiae bub3 mutant strain, at 50.0 µM, active compounds read high
Method in brief: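 Mutant yeast screening strain plus compound; vehicle-treated cultures serve as the 0% inhibition reference.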

[6] = NCI Yeast Anticancer Drug Screen. Data for the mlh1 rad18 strain (AID 175); conditions: S. cerevisiae mlh1 rad18 strain growth inhibition; at 50.0 µM; active compounds read high
Method in brief: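 Read-out is yeast growth inhibition, calculated against vehicle-only controls. The compound was applied to a strain engineered with DNA damage repair alterations.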

Measured: growth inhibition

COC1OC(C(O)C(O)CO)C(O)C(O)C1O (stereo not given)
inactive: [1] 14.3% | [2] -5.7% | [3] 11.8% | [4] -55.7% | [5] -3.65% | [6] 11.7%

CC1CN(CCO)CC(C)O1 (stereo not given)
inactive: [1] -14.1% | [2] -26.8% | [3] 4.05% | [4] 5% | [5] -1.15% | [6] -10.2%

c1cc(CNCCNCc2ccncc2)ccn1
inactive: [1] -36% | [2] -48% | [3] -46.5% | [4] -4.15% | [5] -34% | [6] -34.5%

CCCCc1ccc2nc(NC(=O)OC)[nH]c2c1
inactive: [1] -4.25% | [2] 21.5% | [3] 13.6% | [4] 28.8% | [5] 21.5% | [6] 11.1%

COCC(N)=O
inactive: [1] 31.2% | [2] -17.9% | [3] 15.2% | [4] -5.1% | [5] 5.2% | [6] 13.8%

COc1ccc2c(c1)Nc1ccccc1S2
inactive: [1] -23.9% | [2] -23.5% | [3] -26.6% | [4] -1.6% | [5] -14.6% | [6] -16.2%

CCOC(=O)CNC(=O)Sc1ccc(C(C)(C)C)cc1
inactive: [6] 61.8%
active: [1] 88.2% | [2] 88.2% | [3] 84.2% | [4] 70.2% | [5] 76.7%

COC(=O)c1ccc([N+](=O)[O-])c(C)c1
inactive: [1] -33.2% | [2] -30.9% | [3] -50.2% | [4] -9.9% | [5] -25.1% | [6] -27.6%

CC(=O)N(C(C)=O)c1ccc(C)cc1
inactive: [1] -13.7% | [2] -18.9% | [3] -14.7% | [4] -9.75% | [5] -11.2% | [6] -13.9%

CCCCNc1ccc(-c2ccc(NCCCC)cc2)cc1
inactive: [1] 31.9% | [2] 4.3% | [3] -3.8% | [4] -36.1% | [5] -5.3%

NNC(=O)CCCCl
inactive: [1] -10.5% | [2] -15.7% | [3] -11.5% | [4] 2.75% | [5] -21.3% | [6] -0.2%

Cc1c(Cl)cccc1N=C=S
inactive: [1] -9.85% | [2] -24% | [3] 15.4% | [4] 11.5% | [5] -0.95% | [6] 8.7%

CC(C)Sc1ncnc2nc[nH]c12
inactive: [1] 2.4% | [2] 1.1% | [3] -3.05% | [4] -0.9% | [5] 18.9% | [6] 2.5%

CN1CCCN(C(c2ccccc2)c2ccc(Br)cc2)CC1 (stereo not given)
inactive: [1] 40% | [2] 1.95% | [3] 19.8% | [4] 24.1% | [5] 30.9% | [6] 46%

C=COC(=O)C(C)(C)C
inactive: [1] 8.3% | [2] -13.8% | [3] 14.9% | [4] 21.4% | [5] -0.45% | [6] 31.5%

O=C(c1ccccc1O)N1CCCC1
inactive: [1] 19.6% | [2] 7.15% | [3] 19.9% | [4] 14.8% | [5] 2.15% | [6] 10.8%

O=C(NCc1ccccc1)/C(=C/c1ccccc1)NC(=O)c1ccccc1
inactive: [1] -33.1% | [2] -31.4% | [3] -33.9% | [4] -7.2% | [5] -12.3% | [6] -42.5%

Cc1ccc(S(=O)(=O)Oc2ccc3sc4c(CO)ccc(NCCN(C)C)c4c(=O)c3c2)cc1
inactive: [1] 6.05% | [2] 26.4% | [3] 12.2% | [4] 21.6% | [5] 22.4% | [6] 1.55%

CC(C)C(=O)OCCOc1ccc(C(C)(C)C)cc1
inactive: [1] 6.35% | [2] 3.1% | [3] 6.9% | [4] -5.2% | [5] 15% | [6] 13.7%

CCOP(=O)(NC(c1ccccc1)c1ccccc1)OCC
inactive: [1] 21.9% | [2] -15.2% | [3] 30.6% | [4] 5.55% | [5] 25.1% | [6] 28.8%

CCC(C)c1c(N)n(S(=O)(=O)c2ccc(C)cc2)oc1=O (stereo not given)
inactive: [1] -25.2% | [2] 6.8% | [3] 6.4% | [4] -25% | [5] 16.6% | [6] -3.45%

CCN1CCCC(N2c3ccccc3Sc3ccccc32)C1 (stereo not given)
inactive: [1] -9.15% | [2] -15.2% | [3] 8% | [4] -58.8% | [5] 8.5% | [6] -4%

NNc1ncccn1
inactive: [1] 6.45% | [2] -1.15% | [3] 31.4% | [4] -3.35% | [5] -10% | [6] -0.75%

O=C(O)c1ccc(OCc2ccccc2)cc1
inactive: [1] 12.6% | [2] 11.2% | [3] 38% | [4] -1.85% | [5] -28.1% | [6] 19.9%

Cc1nc(C)c(C(=O)O)cc1C(=O)O
inactive: [1] -8.9% | [2] -17.8% | [3] 9.15% | [4] 2.85% | [5] 21.4% | [6] 4%

O=C(O)CCCCCNC(=O)OCc1ccccc1
inactive: [1] 17.7% | [2] -41.9% | [3] 16.7% | [4] 29.9% | [5] 3.25% | [6] 9.3%

Cc1cc(Cl)cc(Cc2cc(Cl)cc(C)c2O)c1O
inactive: [1] 50.1% | [2] 24.1% | [3] 55% | [4] 29% | [5] 22.1% | [6] 20.6%

Cc1ccc2[nH]c3ccccc3c2c1
inactive: [1] 26.1% | [2] 14.6% | [3] 22.9% | [4] -14.8% | [5] 15% | [6] 31.1%

CCOC(OCC)C(=O)c1ccccc1
inactive: [1] -0.5% | [2] -19.9% | [3] -4.1% | [4] 9.2% | [5] 6.25% | [6] 25.1%

Cc1ccc(NC(=S)N2CCOCC2)cc1C
inactive: [1] 0.55% | [2] -17.4% | [3] 29.6% | [4] 8.35% | [5] 4.2% | [6] -1.55%

O=C(O)Cc1cccc2ccccc12
inactive: [1] 19.2% | [2] -7.55% | [3] 2.65% | [4] 0.05% | [5] -9.65% | [6] -0.55%

CC(=O)Nc1ccc(O)c(C)c1
inactive: [1] 10.8% | [2] 3.35% | [3] -25.8% | [4] -21.8% | [5] -14.8% | [6] -1.1%

COC(c1ccc2c(c1)OCO2)C(C)Br (stereo not given)
inactive: [1] 7.45% | [2] -4.4% | [3] 13.6% | [4] -31.1% | [5] -8.9% | [6] 6.55%

O=C1NC(=O)/C(=C\c2ccncc2)N1
inactive: [1] 28.9% | [2] -7.8% | [3] -0.3% | [4] 9.3% | [5] -19.8% | [6] -56.5%

CN1C(=O)NC(c2ccc(Cl)cc2)(c2ccc(Cl)cc2)C1=O
active: [6] 91%
inactive: [1] 44.9% | [2] 11.1% | [3] -23% | [4] -11.9% | [5] -8%

COc1cc(-c2ccc(NC(=O)CC(C)=O)c(OC)c2)ccc1NC(=O)CC(C)=O
inactive: [1] -17.8% | [2] -26.6% | [3] -3.35% | [4] -5.3% | [5] 5.95% | [6] -14%

CCNC(=O)Oc1ccc[nH]c1=O
inactive: [1] -7.65% | [2] -10.8% | [3] -1.1% | [4] -15.9% | [5] -2.2% | [6] -47.8%

C=CC(C)C(C)(C)O (stereo not given)
inactive: [1] -3.2% | [2] -43.5% | [3] -1% | [4] 4.25% | [5] -13.5% | [6] -2.4%

CC1CC(C)S(=O)(=O)C1 (stereo not given)
inactive: [1] -35% | [2] -30.9% | [3] -39% | [4] -14.9% | [5] -39.8% | [6] -2%

CN(C)c1ccc2c(N(C)C)cc(N(C)C)nc2c1
inactive: [1] -14.8% | [2] -4.3% | [3] -17.1% | [4] 20.4% | [5] 2.95% | [6] -12%

O=C(O)CSCC(=O)Nc1cc(C(F)(F)F)ccc1Cl
inactive: [1] -28.1% | [2] -36.6% | [3] -25.8% | [4] -22.9% | [5] -11.3% | [6] -11.2%
